Screening results (PubChem)
KCNQ2 pot: enhances the rat KCNQ2 potassium channel; 310,000 compounds, 0.54% hits; B-score at 10 µM; O88943; CHO-K1 KCNQ2, FluxOR thallium flux fluorescence; active compounds read high;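 active = fluorescence ratio B-score at least 3 SD of library B-scores, with initial fluorescence B-score within 3 of them, cut at about 5.3 in these data; same plate scores as AID 2156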;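 also: B-score of peak minus minimum over baseline fluorescence ratio after K+ and Tl+ stimulus; positive B-score means potentiation of KCNQ2 with more thallium influx and brighter signal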
KCNQ2 inh: KCNQ2 (rat) channel inhibition; CHO-K1 KCNQ2, FluxOR thallium flux, 20 min; active compounds read low; B-score at 10 µM; 310,000 compounds, 1.1% hits; AID 2156;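 active = fluorescence ratio B-score at most minus 3 library SDs, with starting brightness B-score within 2 library SDs, cut at about -5.5 in these data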
KCNQ2 block conf: rat KCNQ2 channel inhibition, confirmatory screen; KCNQ2-expressing cells, thallium flux; active compounds read low; shares compounds with KCNQ2 inh; AID 493025; 1,000 compounds, 57% hits; activity change, negative = inhibition, % at 10 µM;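 also: 0% = vehicle wells and values are ratio percent relative to vehicle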
KCNQ1 spec: selectivity of KCNQ2 inhibitors against human KCNQ1 | shares compounds with KCNQ2 inh | KCNQ1-expressing cells, FluxOR thallium flux fluorescence; active compounds read low | activity change, negative = inhibition, % at 10 µM | 1,000 compounds, 15% hits;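 active = activity change at least 3 SD of negative controls below their mean in both duplicate wells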;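 also: CHO cells stably transfected with KCNQ1 and depolarized by potassium stimulus; peak minus minimum fluorescence over baseline after thallium addition; 0% = vehicle negative control and -100% = blank without thallium stimulus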
Target sequence (P51787 whole entry, looked up): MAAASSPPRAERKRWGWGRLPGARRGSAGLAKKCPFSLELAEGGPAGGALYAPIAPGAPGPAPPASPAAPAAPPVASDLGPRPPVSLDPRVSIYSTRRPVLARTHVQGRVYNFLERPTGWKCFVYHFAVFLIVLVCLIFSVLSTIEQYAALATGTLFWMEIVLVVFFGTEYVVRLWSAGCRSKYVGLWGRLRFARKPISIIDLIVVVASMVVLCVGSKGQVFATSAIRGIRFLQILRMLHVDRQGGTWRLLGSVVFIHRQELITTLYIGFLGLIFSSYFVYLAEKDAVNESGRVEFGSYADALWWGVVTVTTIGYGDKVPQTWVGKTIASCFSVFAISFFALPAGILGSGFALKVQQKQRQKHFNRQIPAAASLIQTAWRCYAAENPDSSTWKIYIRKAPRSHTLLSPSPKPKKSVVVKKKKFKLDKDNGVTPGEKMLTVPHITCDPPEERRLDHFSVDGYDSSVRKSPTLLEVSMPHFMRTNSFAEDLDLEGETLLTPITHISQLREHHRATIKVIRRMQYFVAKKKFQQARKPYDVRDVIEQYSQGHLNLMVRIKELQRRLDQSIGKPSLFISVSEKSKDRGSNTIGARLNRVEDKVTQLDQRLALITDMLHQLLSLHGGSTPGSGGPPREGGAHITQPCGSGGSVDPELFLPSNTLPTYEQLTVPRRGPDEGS
CHO parental ctr: KCNQ2 inhibitor counter-screen hit in parental CHO cells. thallium flux counter-screen; active compounds read low. 1,000 compounds, 14% hits. AID 493029. activity change, % at 10 µM. shares compounds with KCNQ2 inh;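 also: 0% = vehicle negative controls with stimulus buffer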
KCNQ2 patch conf: confirmation of rat KCNQ2 potassium channel inhibitors; AID 588531; shares compounds with KCNQ2 inh; calls only at 10 µM; 550 compounds, 49% hits; KCNQ2-expressing cells, automated patch clamp current
Starred values were filed as active, the others as inactive. Shown are actives, neighbours in structure and some others; about 1.6% of the full set was active somewhere. Unless noted, no rule for the calls is given here.

What do the screens show for `C=CCNC(=O)/C(C#N)=C/c1ccccc1Cl`?
KCNQ2 pot: -6.7; KCNQ2 inh: -6.7*; KCNQ2 block conf: inactive; KCNQ1 spec: inactive; CHO parental ctr: inactive

Results for COc1ccc(/C=N/N2CCOCC2)cc1COc1ccc(Cl)cc1 ?
KCNQ2 inh: inactive

How did CN(CCOc1ccccc1)CC(=O)Nc1cccc(C#N)c1 do in these assays?
KCNQ2 inh: inactive

Results for Cc1ccc(-c2cc(C(=O)N3CCCC(C(F)(F)F)C3)c3ccccc3n2)o1 (configuration not stated) ?
KCNQ2 inh: inactive

How did COc1ccc(NC(=O)CN(c2ccc(OC)c(Cl)c2)S(=O)(=O)c2ccccc2)cc1 do in these assays?
KCNQ2 pot: 0.24; KCNQ2 inh: inactive

Results for O=C(N1CCN(c2ccc(F)cc2)CC1)C12CC3CC(CC(C3)C1)C2 ?
KCNQ2 inh: inactive

Results for CC(NC(=O)CCC(=O)c1ccccc1)c1ccc(F)cc1 (configuration not stated) ?
KCNQ2 pot: -8.8; KCNQ2 inh: -8.8*; KCNQ2 block conf: inactive; KCNQ1 spec: inactive; CHO parental ctr: inactive

How did CCOC(=O)C1CCN(C2=C(NS(=O)(=O)c3ccc(Cl)cc3)C(=O)c3ccccc3C2=O)CC1 do in these assays?
KCNQ2 inh: inactive

How did Cc1ccc(NC(=O)c2snc3ccc(Cl)cc23)cc1C do in these assays?
KCNQ2 inh: inactive

How did Cc1ccccc1C(=O)c1cccn1CC(=O)NCCCc1ccccc1 do in these assays?
KCNQ2 pot: 3.5; KCNQ2 inh: inactive

What do the screens show for `CCN(CC(=O)Nc1ccc(NC(C)=O)cc1)C(=O)CCCOc1ccc(C(C)(C)C)cc1`?
KCNQ2 pot: 0.94; KCNQ2 inh: inactive

How did COC(=O)C(NC(=O)c1ccccc1)(Nc1nc(C)cs1)C(F)(F)F (configuration not stated) do in these assays?
KCNQ2 pot: -8.5; KCNQ2 inh: -8.5*; KCNQ2 block conf: inactive; KCNQ1 spec: inactive; CHO parental ctr: inactive

How did COc1cc(NC(=O)c2csc(-c3ccncc3)n2)cc(C(=O)Nc2cccc(C(F)(F)F)c2)c1 do in these assays?
KCNQ2 pot: -6.9; KCNQ2 inh: -6.9*; KCNQ2 block conf: -20%*; KCNQ1 spec: inactive; CHO parental ctr: inactive; KCNQ2 patch conf: inactive

Results for CC(c1nccs1)N(C)C(=O)CCc1nnc(CCc2ccccc2)o1 (configuration not stated) ?
KCNQ2 pot: 0.4; KCNQ2 inh: inactive

Results for CCn1c(C(=O)N2CCc3ccccc3C2)cc2oc3ccccc3c21 ?
KCNQ2 pot: -6.8; KCNQ2 inh: -6.8*; KCNQ2 block conf: -44%*; KCNQ1 spec: -52%*; CHO parental ctr: -44%*

How did COC(=O)c1cc(-c2ccc(Br)cc2)on1 do in these assays?
KCNQ2 pot: 0.65; KCNQ2 inh: inactive

Results for O=C(c1ccncc1)N1N=C(c2ccc(Cl)cc2)CC1c1ccccc1O (configuration not stated) ?
KCNQ2 pot: 2.1; KCNQ2 inh: inactive

What do the screens show for `COc1ccc(C)cc1NC(=O)C(Sc1nncn1C)c1ccccc1` (configuration not stated)?
KCNQ2 inh: inactive

Results for CC(NC(=O)c1ccccc1Br)c1nnc(SCC(=O)NC2=NCCS2)n1C (configuration not stated) ?
KCNQ2 pot: 0.46; KCNQ2 inh: inactive

Results for CSc1nc(Cl)c(Cc2ccc(OCC(C)C)cc2)c(N2CCOCC2)n1 ?
KCNQ2 pot: -6.8; KCNQ2 inh: -6.8*; KCNQ2 block conf: -24%*; KCNQ1 spec: inactive; CHO parental ctr: inactive; KCNQ2 patch conf: inactive

How did CN1CCN(CC(=O)N2CCn3c4c(c5cc(C6CCCCC6)ccc53)CCCC42)CC1 (configuration not stated) do in these assays?
KCNQ2 pot: -13; KCNQ2 inh: -13*; KCNQ2 block conf: -30%*; KCNQ1 spec: inactive; CHO parental ctr: inactive; KCNQ2 patch conf: inactive

What do the screens show for `C/C(=N/NC(=O)NC12CC3CC(CC(C3)C1)C2)c1ccccc1`?
KCNQ2 inh: inactive

Results for O=C(NCCO)/C(=C/c1ccc2c(c1)OCO2)NC(=O)c1ccc(Br)cc1 ?
KCNQ2 inh: inactive

How did Cc1cccc(C)c1NC(=O)CN1C(=O)CCSc2ccc(S(=O)(=O)N3CCCC3)cc21 do in these assays?
KCNQ2 pot: 1.2; KCNQ2 inh: inactive

How did NS(=O)(=O)c1cccc(NC(=O)CNC(=O)CC23CC4CC(CC(C4)C2)C3)c1 do in these assays?
KCNQ2 pot: 1.4; KCNQ2 inh: inactive

Results for O=C(NNC(=O)c1cc2ccccc2cc1O)c1cccs1 ?
KCNQ2 pot: 1.2; KCNQ2 inh: inactive

Results for CCOC(=O)c1cn2nc(-c3ccc(OC)cc3)cc2nc1C1CCN(C(=O)OC(C)(C)C)CC1 ?
KCNQ2 pot: -8.6; KCNQ2 inh: -8.6*; KCNQ2 block conf: inactive; KCNQ1 spec: inactive; CHO parental ctr: inactive

How did O=C(COC(=O)C1(c2cccc(F)c2)CCCC1)NCc1ccc2c(c1)OCO2 do in these assays?
KCNQ2 inh: inactive

How did COc1ccccc1NC(=O)CCCc1nc(-c2ccc(OC)c(OC)c2)no1 do in these assays?
KCNQ2 pot: 0.03; KCNQ2 inh: inactive

Results for O=C(CSc1nnc(NC(=O)c2ccco2)s1)Nc1ccccc1 ?
KCNQ2 pot: 0.37; KCNQ2 inh: inactive

What do the screens show for `Cc1cccc(C)c1OCC(=O)Nc1cccc(-c2nnc(-c3ccccc3)o2)c1`?
KCNQ2 pot: -9.5; KCNQ2 inh: -9.5*; KCNQ2 block conf: -28%*; KCNQ1 spec: inactive; CHO parental ctr: inactive; KCNQ2 patch conf: inactive

How did O=C(Nc1ccc(Br)c(C(F)(F)F)c1)c1ccccc1 do in these assays?
KCNQ2 pot: -7.7; KCNQ2 inh: -7.7*; KCNQ2 block conf: inactive; KCNQ1 spec: inactive; CHO parental ctr: inactive

What do the screens show for `CCc1ccc(OCc2cccc(C(=O)N/N=C\c3cnn(C)c3C)c2)cc1`?
KCNQ2 pot: 0.62; KCNQ2 inh: inactive

How did Cn1cccc1/C=C1\CC(C(C)(C)C)C/C(=C\c2cccn2C)C1=O (configuration not stated) do in these assays?
KCNQ2 pot: -11; KCNQ2 inh: -11*; KCNQ2 block conf: -72%*; KCNQ1 spec: -74%*; CHO parental ctr: -68%*; KCNQ2 patch conf: inactive

What do the screens show for `COc1ccc(CCC(=O)NNC(=O)Cn2nc(C)cc2C)cc1`?
KCNQ2 pot: 0.41; KCNQ2 inh: inactive

How did COc1cc(OC)c2c(=O)cc(-c3ccccc3)oc2c1 do in these assays?
KCNQ2 inh: inactive

How did Cc1ccc(NC(=O)CSCC(=O)Nc2cccc3ncccc23)cc1 do in these assays?
KCNQ2 inh: inactive

How did Cc1ccc(NC(=O)c2ccccc2N(C)S(=O)(=O)c2ccccc2)c(C)c1 do in these assays?
KCNQ2 pot: -8.4; KCNQ2 inh: -8.4*; KCNQ2 block conf: -34%*; KCNQ1 spec: inactive; CHO parental ctr: inactive; KCNQ2 patch conf: active
